Measurements: PubChem BioAssay
Active and inactive are the calls of the source.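 Rule for the calls, unless noted: active = z-score of at least 1.8 in each of two replicates, scored against plate mean and spread of sample wells; inactive = the rest.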

Experiments:
[1] = survival rescue of mitochondrial mutant cells in low glucose, primary screen, MELAS cybrids, Rieske KO mouse fibroblasts, CellTiter-Glo (AID 1508586;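 active = mean z-score across replicates of 1.96 or higher in either the MELAS or the Rieske mutant cell line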;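 note: test concentration not given here; z relative to plate mean and SD of compound and empty wells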)
[2] = viability rescue of complex I mutant cybrids, primary screen, cell-based, galactose medium, ATP luminescence (AID 1645843); conditions: complex I mutant cybrid cells, 72 h, stronger effect = higher value;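 note: positive z means more ATP and so rescue of galactose-driven cybrid death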
[3] = MELAS cybrid survival, CellTiter-Glo 48 h, stronger effect = higher value
[4] = Rieske KO mouse fibroblast survival, CellTiter-Glo 72 h

SMILES	z-score [1, 3]	z-score [1, 4]	z-score [2]
CC(C)CNC(=O)[C@@H]1C[C@H](CN2CCOCC2)CN(Cc2ccncc2)C1	-0.456 (inactive)	-0.738	-0.6 (inactive)
Cc1nc2sccn2c1CN1CCC2(CC1)C(=O)N(CC(C)C)C(=O)N2CCc1ccccc1	-0.397 (inactive)	-0.675	0.34 (inactive)
CC(C)CNc1cc(C(=O)NC2Cc3ccccc3C2)cc(S(=O)(=O)NC(C)C)c1	0.0668 (inactive)	-0.0556	-1.6 (inactive)
CCCn1nc(C(=O)N2CCCCC2)c2c1CCC(NCc1cccnc1)C2 (centres undefined)	-0.0243 (inactive)	-0.185	-1.06 (inactive)
CC(C)C[C@H]1C(=O)N2CCN(Cc3cnn(-c4ccccc4)c3)C[C@@H]2C(=O)N1C	0.221 (inactive)	-0.165	-0.345 (inactive)
COCCCN1C(=O)N(Cc2ccccc2)C(=O)C12CCN(Cc1ccc(-c3ccco3)cc1)CC2	0.678 (inactive)	0.032	-1.64 (inactive)
O=C1N[C@@H](Cc2ccccc2)C(=O)N2CCN(C(=O)c3cccs3)C[C@H]12	-0.168 (inactive)	-0.046	-1.15 (inactive)
CC(=O)c1cccc(-c2cc3c(n(C)c2=O)CCN(C(=O)c2ccc4[nH]c5c(c4c2)CCCC5)C3)c1	-0.0854 (inactive)	-0.491	-1.45 (inactive)
CC(C)CN1CC(OCc2cccc(F)c2)CN(Cc2cccn2-c2ncccn2)CC1=O (centres undefined)	-0.291 (inactive)	-0.624	0.085 (inactive)
COc1cccc2ccc(CN3CCC4(CC3)C(=O)N(CCc3ccccc3)C(=O)N4C)nc12	-0.413 (inactive)	1.51	0.055 (inactive)
COCc1ccc(CN2CCC3(CC2)C(=O)N(C2Cc4ccccc4C2)C(=O)N3CC(C)C)o1	-0.309 (inactive)	-0.702	1.99 (active)
O=C1CCCc2occ(C(=O)N3CC(=O)N(Cc4ccccc4)CC(OCc4ccccn4)C3)c21 (centres undefined)	-0.412 (inactive)	-0.733	2.83 (inactive)
CC(C)NS(=O)(=O)c1cc(NCc2cnn(C)c2)cc(C(=O)NCc2cn3ccccc3n2)c1	-0.615 (inactive)	-0.511	1.27 (inactive)
CCN1C(=O)N(CC(N)=O)C(=O)C12CCN(CC(C)Cc1ccc3c(c1)OCO3)CC2 (centres undefined)	0.0615 (inactive)	-0.343	1.17 (inactive)
COC1CN(Cc2cn(C)c3ccccc23)CC(=O)N(Cc2ccccc2)C1 (centres undefined)	-0.128 (inactive)	-0.0158	0.47 (inactive)
CCN(CC)CCNC(=O)c1cc(-c2cc(C)cs2)cc(S(=O)(=O)N2CCOCC2)c1	-0.44 (inactive)	-0.00741	1.25 (inactive)
Cc1csc(-c2cc(C(=O)NCCCN3CCOCC3)cc(S(=O)(=O)N3CCOCC3)c2)c1	-0.167 (inactive)	0.151	2.09 (inactive)
O=C([C@@H]1C[C@H](CN2CCOCC2)CN(Cc2ccccc2)C1)N1CCCC1	0.0951 (inactive)	-0.211	-0.6 (inactive)
CC(C)C[C@H]1NC(=O)[C@H]2CN(C(=O)OCc3ccccc3)CCN2C1=O	-0.0626 (inactive)	-0.118	-0.205 (inactive)
COc1cccc(C(=O)N2CCN3C(=O)[C@H](C(C)C)NC(=O)[C@H]3C2)c1	-0.0303 (inactive)	-0.513	0.605 (inactive)
CCC(CC)CNc1cc(C(=O)NCCN(C)C)cc(S(=O)(=O)Nc2ccc(OC)cc2)c1	-0.364 (inactive)	0.972	-1.11 (inactive)
COc1ccc(CN2C[C@@H](CN3CCOCC3)C[C@@H](C(=O)NCC3CCCO3)C2)cc1OC (some centres undefined)	0.0226 (inactive)	0.461	1.14 (inactive)
Cc1[nH]cnc1CNc1cc(C(=O)Nc2cccc(N(C)C)c2)cc(S(=O)(=O)N2CCCC2)c1	-0.329 (inactive)	-0.954	0.055 (inactive)
CCc1nc(CNc2cc(C(=O)NCc3ccccn3)cc(S(=O)(=O)N3CCCC3)c2)c(C)[nH]1	-0.302 (inactive)	-0.597	0.97 (inactive)
CC(C)CCN1C(=O)N(CCN(C)C)C(=O)C12CCN(Cc1cn(C)c3ccccc13)CC2	-0.333 (inactive)	-0.689	0.81 (inactive)
COCCn1c(C(=O)OC)c(NC(=O)c2ccco2)c2cc(NC3CCc4ccccc4C3)cnc21 (centres undefined)	9.06 (active)	-2	-1.68 (inactive)
CN1CCN(S(=O)(=O)c2cc(C(=O)NCC3CCCO3)cc(-c3ccccc3)c2)CC1 (centres undefined)	0.139 (inactive)	0.37	-0.515 (inactive)
CN1C(=O)N(Cc2ccccc2)C2(CCN(Cc3nc4ccccc4n3C)CC2)C1=O	0.0463 (inactive)	-0.298	-0.11 (inactive)
